In PubChem BioAssay one finds composite z-score and z-score data, which are given here for six compounds.

For test [1], the system named is Plasmodium falciparum Sir2 (PF13_0152, Sir2A). Kind of test: Plasmodium falciparum Sir2A binding compounds – biochemical, small-molecule microarray, 635 nm fluorescence, primary screen (AID 1098).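 Further: score merges spot fluorescence intensity with its signal-to-noise ratio.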 The settings on record: fluorescence 635 nm, higher = more signal.
Test [2] in a line: probe aDKK1 binding to arrayed compounds – biochemical, biotinylated probe, 635/667 nm fluorescence, primary screen (AID 1099).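 Further: score merges 667nm spot fluorescence with signal to noise across triplicate slides.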 The following applies: small-molecule microarray, higher = more signal.
Test [3] can be described thus: probe aCHRDL2 binding to arrayed compounds – biochemical, biotinylated probe, 635/667 nm fluorescence, primary screen (AID 1100). The following applies: small-molecule microarray, higher = more signal.
Test [4] can be described thus: change in splice reporter luminescence, either direction, cell-based, HEK293, spliceosome inhibition project, primary screen (AID 1101).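 Further: HEK293 cells carrying a splicing-competent luciferase reporter gene; test concentration not given here.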 The settings on record: HEK293 splicing luciferase reporter, 24 h, higher = more signal, called active from +8 up or from −8 down. Background: In a reporter assay the amount or activity of a reporter protein is the signal.
The target in test [5] is Fibroblast growth factor 10 (Homo sapiens) (UniProt O15520). The test is described as follows: compounds binding fibroblast growth factor 10 – biochemical, small-molecule microarray, 635 nm fluorescence, primary screen (AID 1102). The settings on record: FGF10 binding, fluorescence 635 nm, higher = more signal.
Chain of Fibroblast growth factor 10 (Homo sapiens) (O15520 whole entry, looked up): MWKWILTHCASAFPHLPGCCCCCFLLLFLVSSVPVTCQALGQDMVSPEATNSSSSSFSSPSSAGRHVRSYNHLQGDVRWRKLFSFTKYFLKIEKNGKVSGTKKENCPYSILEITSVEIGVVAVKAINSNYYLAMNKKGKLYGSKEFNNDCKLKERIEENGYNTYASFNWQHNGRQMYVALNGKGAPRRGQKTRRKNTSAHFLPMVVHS
For test [6], the system named is glycogen synthase kinase-3 (GSK3A per assay name; protocol says GSK3B). The test is described as follows: compounds binding glycogen synthase kinase-3 – biochemical, small-molecule microarray, 635 nm fluorescence, GSK3A, primary screen (AID 1103). Further: the record names both GSK3A and GSK3B. The following applies: fluorescence 635 nm, higher = more signal.
Test [7] deals with Epidermal growth factor receptor (Homo sapiens) (UniProt P00533). Kind of test: compounds binding epidermal growth factor receptor – biochemical, small-molecule microarray, 635 nm fluorescence, primary screen (AID 1104).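 Further: score merges 667 nm emission intensity with spot signal to noise over triplicate slides.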 The following applies: EGFR binding, higher = more signal.
Chain of Epidermal growth factor receptor (Homo sapiens) (P00533 whole entry, looked up): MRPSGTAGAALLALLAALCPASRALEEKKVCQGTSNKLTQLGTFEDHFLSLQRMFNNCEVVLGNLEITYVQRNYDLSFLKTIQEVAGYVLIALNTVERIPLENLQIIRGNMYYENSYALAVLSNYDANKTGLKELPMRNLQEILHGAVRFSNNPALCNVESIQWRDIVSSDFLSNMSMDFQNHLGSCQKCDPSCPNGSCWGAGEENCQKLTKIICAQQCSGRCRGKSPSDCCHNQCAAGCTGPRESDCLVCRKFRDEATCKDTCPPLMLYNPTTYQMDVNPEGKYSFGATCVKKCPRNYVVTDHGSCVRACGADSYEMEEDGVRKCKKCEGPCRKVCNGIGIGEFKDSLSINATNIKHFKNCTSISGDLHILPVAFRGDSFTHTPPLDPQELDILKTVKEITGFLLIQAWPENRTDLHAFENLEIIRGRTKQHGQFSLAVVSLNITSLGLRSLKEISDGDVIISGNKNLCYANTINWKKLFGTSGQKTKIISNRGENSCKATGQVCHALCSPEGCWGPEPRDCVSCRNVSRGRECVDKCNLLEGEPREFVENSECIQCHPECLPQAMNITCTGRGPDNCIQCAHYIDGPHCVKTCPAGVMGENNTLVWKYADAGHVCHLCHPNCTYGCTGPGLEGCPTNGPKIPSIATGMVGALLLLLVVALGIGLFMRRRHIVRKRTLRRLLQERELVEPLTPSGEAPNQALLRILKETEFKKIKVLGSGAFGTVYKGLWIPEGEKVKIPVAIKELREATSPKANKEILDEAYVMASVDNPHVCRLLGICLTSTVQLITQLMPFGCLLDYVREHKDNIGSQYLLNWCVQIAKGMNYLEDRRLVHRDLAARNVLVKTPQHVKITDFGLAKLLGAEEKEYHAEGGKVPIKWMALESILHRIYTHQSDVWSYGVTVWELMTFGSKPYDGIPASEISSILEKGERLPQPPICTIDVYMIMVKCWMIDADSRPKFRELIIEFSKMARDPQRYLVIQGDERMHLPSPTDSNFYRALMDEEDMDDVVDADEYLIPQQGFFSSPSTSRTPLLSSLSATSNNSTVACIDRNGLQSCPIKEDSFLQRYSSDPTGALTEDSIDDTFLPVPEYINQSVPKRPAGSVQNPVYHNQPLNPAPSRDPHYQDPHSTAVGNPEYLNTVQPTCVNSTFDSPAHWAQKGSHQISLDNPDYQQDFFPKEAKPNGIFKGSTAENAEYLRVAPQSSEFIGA
Test [8] has as its target Follistatin-related protein 3 (Homo sapiens) (UniProt O95633). The test is described as follows: compounds binding follistatin-related protein 3 – biochemical, small-molecule microarray, 635 nm fluorescence, primary screen (AID 1105).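 Further: score merges emission near 667 nm and signal to noise per printed spot across three slides.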 The settings on record: FSTL3 binding, higher = more signal.
For test [9], the target named is Dickkopf-related protein 1 (Homo sapiens) (UniProt O94907). Kind of test: small molecules binding DKK1 protein – biochemical, small-molecule microarray, 635 nm fluorescence scan, primary screen (AID 1106).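 Further: score merges emission near 667 nm with signal to noise over three replicate slides.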 The settings on record: higher = more signal.
Chain of Dickkopf-related protein 1 (Homo sapiens) (O94907 whole entry, looked up): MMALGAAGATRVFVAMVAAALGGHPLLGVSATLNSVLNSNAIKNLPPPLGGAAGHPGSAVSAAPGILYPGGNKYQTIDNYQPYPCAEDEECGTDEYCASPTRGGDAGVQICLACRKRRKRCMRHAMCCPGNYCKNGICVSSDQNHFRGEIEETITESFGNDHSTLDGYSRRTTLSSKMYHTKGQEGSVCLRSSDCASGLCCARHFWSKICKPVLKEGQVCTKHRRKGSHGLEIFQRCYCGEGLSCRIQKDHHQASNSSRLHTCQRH
Test [10] deals with Inhibin beta A chain (activin A). The test is described as follows: small molecules binding activin A – biochemical, small-molecule microarray, 635 nm fluorescence scan, primary screen (AID 1107).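 Further: mouse activin A protein probed at 4.33 µg/mL on printed slides; score merges bound-protein fluorescence near 667 nm with spot signal-to-noise.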 The following applies: INHBA, higher = more signal.
The test system of test [11] is Human papillomavirus type 1a protein E7 (residues 44-93). Kind of test: small molecules binding HPV E7 44-93 – biochemical, small-molecule microarray, residues 44-93, 635 nm fluorescence, primary screen (AID 1108).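 Further: E7 fragment applied at 1 µg/mL in TBST for 1 h at 4 C; score combines spot fluorescence with its signal to noise ratio.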 The following applies: fluorescence 635 nm, higher = more signal.
A short description of test [12]: hepatitis C replication reporter changes, two-sided – Huh7 cells, luciferase reporter, HCV replication inhibitor project, primary screen (AID 1109).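 Further: huh7 hepatoma cells harbouring a luciferase neomycin HCV replicon reporter; luciferase luminescence as measure of HCV replicon replication; test concentration not given here.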 The following applies: Huh7 HCV replicon luciferase reporter, 48 h; higher = more signal.
In test [13] the target is Left-right determination factor 2 (Homo sapiens) (UniProt O00292). The test is described as follows: small molecules binding LEFTY2 protein – biochemical, small-molecule microarray, 635 nm fluorescence scan, primary screen (AID 1110). The following applies: higher = more signal.
Chain of Left-right determination factor 2 (Homo sapiens) (O00292 whole entry, looked up): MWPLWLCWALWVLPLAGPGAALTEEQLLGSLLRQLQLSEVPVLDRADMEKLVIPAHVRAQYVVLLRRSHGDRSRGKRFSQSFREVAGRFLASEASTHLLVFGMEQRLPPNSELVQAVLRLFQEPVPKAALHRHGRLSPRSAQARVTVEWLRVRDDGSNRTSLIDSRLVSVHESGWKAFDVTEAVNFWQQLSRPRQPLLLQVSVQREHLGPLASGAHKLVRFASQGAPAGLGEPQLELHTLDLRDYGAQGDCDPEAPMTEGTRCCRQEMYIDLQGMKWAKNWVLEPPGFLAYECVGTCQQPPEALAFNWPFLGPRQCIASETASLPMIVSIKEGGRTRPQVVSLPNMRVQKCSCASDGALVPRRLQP
Test [14] has as its target Calmodulin-1 (Homo sapiens) (UniProt P0DP23). Kind of test: small molecules binding calmodulin-1 with EGTA – biochemical, small-molecule microarray, Cy5-labelled CALM1, profiling panel (AID 1111).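 Further: labelled calmodulin applied in Tris saline Tween buffer holding calcium plus EGTA and DTT.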 The settings on record: Cy5-CALM1 binding fluorescence, higher = more signal.
Test [15] shares this target. The test is described as follows: small molecules binding Ca-loaded calmodulin-1 – biochemical, small-molecule microarray, Cy5-labelled CALM1, plus calcium, artefact control for SMM control-protein annotation, profiling panel (AID 1112).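 Further: score merges spot fluorescence with signal to noise from triplicate slides.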 The settings on record: Cy5-CALM1 binding fluorescence, higher = more signal.
Test [16] in a line: probe aWnt5a binding to arrayed compounds – biochemical, biotinylated probe, 635/667 nm fluorescence, primary screen (AID 1113).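 Further: score merges 667 nm fluorescence intensity with signal-to-noise per printed feature.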 The settings on record: small-molecule microarray, higher = more signal.
Test [17] is described as follows: probe aShh binding to arrayed compounds – biochemical, biotinylated probe, 635/667 nm fluorescence, primary screen (AID 1114).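 Further: probe is biotin-labelled aShh protein from a stem cell growth factor screen; measures binding of labelled protein to compounds printed on the slide; score merges feature fluorescence at 667 nm with signal-to-noise.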 The settings on record: small-molecule microarray, higher = more signal.
Test [18] is described as follows: probe aNog binding to arrayed compounds – biochemical, biotinylated probe, 635/667 nm fluorescence, primary screen (AID 1115).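 Further: probe is biotinylated aNog protein used at 0.15 µg/mL for 1 h at 4 C; z-score combines 667 nm fluorescence of each spot with its signal to noise.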 The following applies: small-molecule microarray, higher = more signal.
Test [19] has as its target Torsin-1A-interacting protein 1 (Homo sapiens) (UniProt Q5JTV8). Kind of test: compound microarray binding of lysate hLAP1 – cell lysate, small-molecule microarray, COS7 lysate, 635/667 nm fluorescence, primary screen (AID 1116). The settings on record: 635 nm fluorescence, higher = more signal.
The target in test [20] is Alpha-bungarotoxin (Bungarus multicinctus) (UniProt P60615). Kind of test: compounds binding labelled alpha-BTX control protein – biochemical, small-molecule microarray, Alexa647 label, 635/667 nm fluorescence, artefact control for SMM control protein annotation, profiling panel (AID 1117). The following applies: alpha-BTX-A647 binding fluorescence, higher = more signal.
Chain of Alpha-bungarotoxin (Bungarus multicinctus) (P60615 whole entry, looked up): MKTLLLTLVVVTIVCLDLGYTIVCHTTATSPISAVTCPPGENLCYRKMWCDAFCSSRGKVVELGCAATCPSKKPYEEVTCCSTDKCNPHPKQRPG

Activity calls are given as the source filed them.

Chain of Follistatin-related protein 3 (Homo sapiens) (O95633 whole entry, looked up): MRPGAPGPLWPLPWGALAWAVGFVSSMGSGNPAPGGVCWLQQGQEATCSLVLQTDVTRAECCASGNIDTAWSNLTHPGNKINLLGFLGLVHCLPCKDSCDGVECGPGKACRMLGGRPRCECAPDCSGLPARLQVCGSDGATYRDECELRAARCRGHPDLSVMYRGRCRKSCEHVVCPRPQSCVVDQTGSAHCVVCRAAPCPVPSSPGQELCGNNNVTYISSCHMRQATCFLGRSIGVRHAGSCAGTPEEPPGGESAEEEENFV
Chain of Torsin-1A-interacting protein 1 (Homo sapiens) (Q5JTV8 whole entry, looked up): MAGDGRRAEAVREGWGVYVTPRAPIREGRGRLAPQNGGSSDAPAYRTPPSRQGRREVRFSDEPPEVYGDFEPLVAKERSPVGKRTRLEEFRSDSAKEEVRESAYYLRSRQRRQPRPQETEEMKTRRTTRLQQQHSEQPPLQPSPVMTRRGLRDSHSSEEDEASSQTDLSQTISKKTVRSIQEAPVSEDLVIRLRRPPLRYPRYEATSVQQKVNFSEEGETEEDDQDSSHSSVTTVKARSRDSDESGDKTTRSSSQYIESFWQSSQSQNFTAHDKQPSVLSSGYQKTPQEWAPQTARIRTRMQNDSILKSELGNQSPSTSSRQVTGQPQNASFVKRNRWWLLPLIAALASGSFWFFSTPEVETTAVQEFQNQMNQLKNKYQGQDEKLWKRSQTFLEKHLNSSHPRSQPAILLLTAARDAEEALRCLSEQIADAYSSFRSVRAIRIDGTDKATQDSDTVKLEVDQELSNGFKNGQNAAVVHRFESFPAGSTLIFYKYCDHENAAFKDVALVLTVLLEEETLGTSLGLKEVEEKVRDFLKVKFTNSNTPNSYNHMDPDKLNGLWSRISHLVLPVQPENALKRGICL

For the compound `O=C1C2C=CC(C(O)c3ccc([N+](=O)[O-])cc3)N(Nc3ccc([N+](=O)[O-])cc3)C2C(=O)N1c1ccccc1` (stereo not given), the composite z-score in test [1] was determined as 0.867; in [2], 0.969; in [3], 0.539; in test [5] it was 0.818; in test [6], 1.29; in [7] it was 0.301. The composite z-score was 0.255 in test [8]; -0.12 in test [9]; 0.69 in test [10]; 1.47 in test [11]; 0.179 in [13]; 2.01 in test [14]. Besides, the composite z-score in [15] was 0.757; in [16], 0.152; in test [17] it was 0.0796; in [18] it was 0.0473; in test [19], 1.3; in test [20] it was 2.8. The results for the z-score in test [4] and in test [12] were -0.291 (inactive) and -0.74, respectively.

Take `CC(C)CON=C1[C@H]2CCn3c(=O)n(-c4ccccc4)c(=O)n3[C@H]2[C@H](O)[C@@H]2O[C@H]12`: the composite z-score is 0.734 in test [1]; -0.217 in test [2]; -0.481 in [3]; 0.229 in test [5]; 0.298 in test [6]; 0.481 in [7]. Further, the composite z-score was 0.532 in [8]; 1.2 in test [9]; -0.0603 in test [10]; -0.626 in test [11]; 0.598 in [13]; -0.148 in [14]. The composite z-score in [15] is -0.687; in [16], -0.291; in [17] it was -0.267; in test [18], -0.269; in [19], 0.14; in test [20] it was 0.0478. For the same compound, the z-score is -0.271 (inactive) in test [4] and -2.53 in [12].

Consider `c1ccc(C2NCCc3c2[nH]c2ccccc32)cc1` (stereo not given), for which the composite z-score was -0.214 in test [1]; -0.227 in [2]; 0.412 in test [3]; 0.269 in test [5]; -0.704 in test [6]; 0.112 in [7]. Further, the composite z-score in [8] is -0.142; in test [9], 0.0559; in test [10] it was 0.586; in test [11], -0.571; in test [13] it was 0.106; in [14] it was -0.387. In addition, the composite z-score in test [15] was -0.951; in test [16], -0.124; in [17], -0.147; in test [18], 0.183; in test [19], 0.446; in [20] it was 0.128. Also, the z-score in [4] is -0.231 (inactive); in [12], -3.13.

Regarding `C=C(COC)/C(=C/C[C@H](OC(=O)c1ccncc1)c1ccc(CO)o1)c1cc(C(=O)OC)ccc1OC`, the composite z-score in test [1] was 1.69; in test [2], -0.0393; in test [3], -0.0885; in [5], 1.37; in test [6], 0.637; in [7], 0.0603. In addition, the composite z-score came to 1.15 in [8]; 0.82 in test [9]; 1.34 in test [10]; 0.822 in [11]; 0.208 in test [13]; 0.0845 in test [14]. The composite z-score is -0.409 in test [15]; -0.0107 in [16]; -0.0553 in [17]; -0.0446 in [18]; 0.0683 in test [19]; 0.318 in test [20]. Further, the results for the z-score in test [4] and in test [12] were -0.647 (inactive) and -0.718, respectively.

With `C=CCN1C(=O)[C@]2(O[C@H](CCn3cc(CCO)nn3)[C@@H]([Si](C)(C)c3ccc(OC)cc3)[C@@H]2C)c2cc(N3CCOC3=O)ccc21`, the composite z-score in test [1] was 1.62; in [2] it was -0.286; in test [3], 0.223; in [5] it was 0.301; in test [6] it was 0.341; in test [7], -0.82. The composite z-score in test [8] is -0.609; in [9], -0.555; in [10] it was 0.175; in test [11] it was 1.07; in test [13], -0.264; in test [14] it was 0.504. Besides, the composite z-score in [15] is -0.463; in test [16], -0.0403; in [17], -0.0356; in test [18] it was -0.0841; in [19], 1.52; in test [20] it was 0.465. Further, the results for the z-score in [4] and in test [12] were 2.29 (inactive) and -3.46, respectively.

On to `CC(C)=CCCC(C)=CCON=C1C[C@@H](O)[C@@H](O)[C@@H]2[C@@H]3C(=O)N(C[C@@H]4CCCO4)C(=O)[C@@H]3CC[C@@H]12`, for which the composite z-score in test [1] was 0.998; in test [2], -0.364; in test [3], -0.753; in test [5] it was 1.33; in [6], 1.29; in [7] it was 1.15. Moreover, the composite z-score is 1.37 in test [8]; 1.37 in [9]; 1.52 in [10]; 1.38 in test [11]; 0.763 in test [13]; -0.599 in test [14]. Moreover, the composite z-score in test [15] is -1.4; in test [16], -0.104; in [17], -0.243; in [18], -0.319; in test [19], 0.101; in [20], 0.488. Further, the results for the z-score in [4] and in test [12] were 0.363 (inactive) and 0.398, respectively.
